Source: PubChem BioAssay (NCI)
Compounds without any hit were thinned out: in the full panel of roughly 79,000, 15% have a hit. The source made the active and inactive calls. No stated cut-off is given here; in the data, active means growth inhibition above about 70%; inactive means the rest.

Key:
[1] = NCI Yeast Anticancer Drug Screen. Data for the rad50 strain (AID 155);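 further: 0% = growth of vehicle-only cultures of the same strain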; conditions: S. cerevisiae rad50 strain growth inhibition; at 50.0 µM; hits give high values
Outline: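 Genetically altered yeast (DNA repair pathway); compound treatment; growth inhibition vs vehicle ctrl.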

[2] = NCI Yeast Anticancer Drug Screen. Data for the mec2-1 strain (AID 157); conditions: S. cerevisiae mec2-1 strain, at 50.0 µM, hits give high values
Outline: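 Compounds were applied to mec2-1 yeast cells. Their growth was then compared with that of vehicle-treated cultures to give growth inhibition.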

[3] = NCI Yeast Anticancer Drug Screen. Data for the sgs1 mgt1 strain (AID 161);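 further: 0% = growth of cultures given vehicle only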; conditions: S. cerevisiae sgs1 mgt1 strain, at 50.0 µM, hits give high values
Outline: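 Percent growth inhibition was derived by comparing compound-exposed mutant yeast with vehicle-exposed cultures. The strain carries alterations in DNA damage repair.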

[4] = NCI Yeast Anticancer Drug Screen. Data for the cln2 rad14 strain (AID 165);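 further: 0% = growth equal to vehicle treated cultures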; conditions: S. cerevisiae cln2 rad14 strain, at 50.0 µM, hits give high values
Outline: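 Strain: cln2 rad14 yeast, altered in cell cycle control and DNA damage repair. Read-out: growth inhibition vs vehicle.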

[5] = NCI Yeast Anticancer Drug Screen. Data for the bub3 strain (AID 167); conditions: S. cerevisiae bub3 mutant strain, at 50.0 µM, hits give high values
Outline: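 Yeast carrying a defined mutation is treated with each compound, and growth is compared with that of vehicle-exposed cells to give inhibition.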

[6] = NCI Yeast Anticancer Drug Screen. Data for the mlh1 rad18 strain (AID 175); conditions: S. cerevisiae mlh1 rad18 strain growth inhibition; at 50.0 µM; hits give high values
Outline: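 A repair-deficient yeast strain is exposed to test compound, and growth is scored relative to vehicle-treated controls.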

Measured: growth inhibition

COC(=O)c1ccccc1Cl
inactive: [1] -11.2% | [2] 4% | [3] 9.05% | [4] -14.3% | [5] 6.65% | [6] 26.1%

CCOC(=O)N1CCN(C(=O)OCC)C(C)C1 (configuration not stated)
inactive: [1] 4.45% | [2] -0.7% | [3] -8.8% | [4] -20.1% | [5] 6.35% | [6] -8.6%

O=C(Nc1nc(=S)[nH][nH]1)C(=O)C1C(=O)Nc2ccccc2S1=O (configuration not stated)
inactive: [1] 3.45% | [2] -10.8% | [3] -4.2% | [4] 4% | [5] -20.9% | [6] -0.6%

CCC1(O)CC2C3C(C(=O)OC)=C4Nc5ccccc5C45CCN(C31)C25 (configuration not stated)
inactive: [1] 6.2% | [2] -6.3% | [3] 3.35% | [4] 11.8% | [5] 1.9% | [6] -2.1%

S=C(Cc1ccccc1)Nc1ccccc1
inactive: [1] 12.1% | [2] -18.5% | [3] 14.1% | [4] -22.9% | [5] -25.4% | [6] 3.3%

COC1OC(CO)C(O)C(OC(C)=O)C1NC(=O)N(CCCl)N=O (configuration not stated)
inactive: [1] -4.9% | [2] -13.4% | [3] -6.2% | [4] 7.4% | [5] -7.65% | [6] -8.75%

Cc1cc2c(C#N)c3ccccc3c(=O)n2c2ccccc12
inactive: [1] -0.95% | [2] 6.75% | [3] -1.25% | [4] -7.4% | [5] -13.7% | [6] 3.4%

O=C(O)/N=N\C(=O)O
inactive: [1] -36.9% | [2] -23.9% | [3] -19.4% | [4] -5.05% | [5] -26.4% | [6] -27.2%

CC(=O)Oc1c(Cl)c(Cl)c(C#N)c(Cl)c1C#N
inactive: [1] 30.4% | [2] 1.7% | [3] 26.2% | [4] 10.8% | [5] 8.8% | [6] 26.1%

CC(=O)Nc1ccccc1NC1CC(C)N(c2ccccc2)N1C(C)=O (configuration not stated)
inactive: [1] -10.9% | [2] -42.4% | [3] -40.4% | [4] -11.5% | [5] -34.4% | [6] 1.05%

CC(=O)CC(=O)c1ccc(Cl)cc1
inactive: [1] -28.4% | [2] -11.4% | [3] -10.8% | [4] -13.6% | [5] -4.1% | [6] -0.25%

O=C1NC2(CCCC2)C(=O)N2CCCC12 (configuration not stated)
inactive: [1] -8.65% | [2] -17.6% | [3] 17.7% | [4] -5.75% | [5] 0.3% | [6] 27.2%

Nc1ccc(O)c(C(=O)O)c1
inactive: [1] 24.1% | [2] 11.2% | [3] 11.2% | [4] 0.8% | [5] 1.35% | [6] 26.6%

CC(C)[C@H]1CC[C@@](C)(C(=O)O)C1
inactive: [1] 12.4% | [2] 7.5% | [3] 15.2% | [4] 5.8% | [5] 23.4% | [6] 16.4%

FC(F)(F)c1ccccc1N=Cc1cccs1
inactive: [1] -12.1% | [2] -9.55% | [3] 23.1% | [4] 3.05% | [5] 13.4% | [6] 20.3%

CC(=O)C1=C(c2ccccc2)N(C2OC(CO)C(O)C(O)C2O)C(S)=C(C#N)C1c1ccc(Cl)cc1 (configuration not stated)
inactive: [1] 42.9% | [2] 23.9% | [3] 10.1% | [4] 29.2% | [5] 25.1% | [6] 49%

COc1cc(C=O)cc([N+](=O)[O-])c1O
inactive: [1] -2.2% | [2] -9.75% | [3] -2.2% | [4] 1.05% | [5] -0.45% | [6] -6.1%

N#CNc1nc(N)cc(=O)[nH]1
inactive: [1] -4.65% | [2] -23.6% | [3] -2.45% | [4] 3% | [5] -27.1% | [6] 11.2%

CCOC(=O)N/N=C(\Cc1ccccc1)OCC
inactive: [1] 16% | [2] 13.2% | [3] 8.45% | [4] 13.7% | [5] 14.6% | [6] 39.2%

O=C(NC12CC3CC(NC(=O)c4ccccc4)(CC(C1)c1ccccc13)C2)c1ccccc1
inactive: [1] 42.9% | [2] 40.2% | [3] 57.4% | [4] 27.4% | [5] 52.5% | [6] 38.4%

O=C1NC(=O)c2ccc(Br)c3cccc1c23
inactive: [1] 17.9% | [2] 18.9% | [3] 16.1% | [4] 21.6% | [5] 19.9% | [6] 1.75%

COP(=O)(CC(=O)C1OC(C)(C)OC1C(O)COCc1ccccc1)OC (configuration not stated)
inactive: [1] -21.3% | [2] 22.9% | [3] 22.9% | [4] 14.3% | [5] 14.6% | [6] 5.85%

CN/C=C(/OCc1ccccc1)c1ccc(O)c(O)c1
inactive: [1] 2.2% | [2] 0.9% | [3] 3.05% | [4] -6% | [5] -19.7% | [6] 19.2%

Cc1cc(Cl)ccc1NC(=O)Nc1c(Oc2ccc(Cl)cc2)ccc(Cl)c1S(=O)(=O)O
active: [1] 76.8%
inactive: [2] 36.8% | [3] 55.5% | [4] 3.85% | [5] -0.75% | [6] 45.9%

CCCOC(=O)C(O)c1ccc(C)cc1 (configuration not stated)
inactive: [1] -1.5% | [2] -11.8% | [3] 12.9% | [4] -3.75% | [5] 5.7% | [6] -14.7%

N#CC1CCCC/C1=N/NC(N)=O (configuration not stated)
inactive: [1] -11.9% | [2] -6.65% | [3] -13.6% | [4] -6.05% | [5] -6.65% | [6] -6%

CCc1ccc(OC(=O)CCl)cc1
inactive: [1] -19.4% | [2] 9.5% | [3] -21.6% | [4] -28.7% | [5] -3.4% | [6] -42.5%

C=CCNC(=O)CCCCCCCC1C(CCCCCCCC)C2(Cl)C(Cl)=C(Cl)C1(Cl)C2(Cl)Cl (configuration not stated)
inactive: [1] 23.6% | [2] -4.6% | [3] 18.2% | [4] -12.2% | [5] 1.75% | [6] 17.8%

O=C(O)c1cc(C2CCCC2)nc2ccccc12
inactive: [1] 4.6% | [2] 17% | [3] -5.25% | [4] -6% | [5] -13.2% | [6] 6.85%

Nc1cccc(S(=O)(=O)Nc2c(N)nc(SCC(=O)O)[nH]c2=O)c1
inactive: [1] -15% | [2] -15.8% | [3] -19.7% | [4] -9.3% | [5] 11.9% | [6] 21.6%

O=C(c1cc2ccccc2s1)c1ccccc1Cc1cccc2ccccc12
inactive: [1] 33.8% | [2] 7.25% | [3] 31.2% | [4] 21.2% | [5] 5.45% | [6] -0.75%

COc1ccc2[nH]c3c4c(ccc3c2c1)C(=O)C=CC4=O
inactive: [1] 19.8% | [2] 18.3% | [3] 12% | [4] -1.05% | [5] 9.45% | [6] 17.6%

CCOC(=O)NC(N)=O
inactive: [1] 11.3% | [2] -1.45% | [3] 14.2% | [4] -8.1% | [5] 0.4% | [6] 6.85%

CC(=O)Nc1ccc(CCNC(=O)c2ccc3ccccc3c2O)cc1
inactive: [1] -21.8% | [2] -33.1% | [3] -15.2% | [4] -6.35% | [5] -11.8% | [6] -13.4%

CSc1nc(N)c(N)c(N)n1
inactive: [1] 0.1% | [2] 2.9% | [3] -2.75% | [4] -21.8% | [5] 11.8% | [6] 14.4%

O=C(CCC1CCCCC1)OC1CCCC1
inactive: [1] 12% | [2] -4.45% | [3] -2.7% | [4] -5.1% | [5] -2.3% | [6] 24.3%

Cc1c(C)c(CC(=O)N2CC2)c(C)c(C)c1CC(=O)N1CC1
inactive: [1] -23.4% | [2] 9.75% | [3] -3.9% | [4] -26.1% | [5] 2.65% | [6] -36.2%

CCOC(=O)c1ccc(N2C(=O)C(Cl)(c3ccccc3)C2c2ccco2)cc1 (configuration not stated)
inactive: [1] 16.2% | [2] 9.85% | [3] -1.65% | [4] 9.1% | [5] 12.4% | [6] 10.5%

O=C1OC(c2ccccc2)N(C(=O)c2ccccc2)C1Cc1ccc(OCc2ccccc2)cc1 (configuration not stated)
inactive: [1] -30.5% | [2] -6.4% | [3] -5.65% | [4] -13.7% | [5] 0.95% | [6] 5.75%

CC(=O)c1ccc(N=C2C(=O)Nc3ccccc32)cc1
inactive: [1] 28.9% | [2] 15.8% | [3] 10.4% | [4] 19.8% | [5] 9% | [6] 25.8%

FC1(F)C(F)(F)C(F)(F)C2(F)C(F)(F)C(F)(F)C(F)(F)C(F)(F)C2(F)C1(F)F (configuration not stated)
inactive: [1] -25.2% | [2] -21.2% | [3] -17.7% | [4] 7.25% | [5] -0.8% | [6] -8.5%

C[N+](C)(C)N=C1CCCCC1
inactive: [1] 10.9% | [2] -3.6% | [3] -11.3% | [4] 7.5% | [5] -2.6% | [6] -16.8%
